Measured values taken from PubChem BioAssay (NCATS).
Records with an inconclusive call do not appear. Active and inactive are the calls of the source. Calls come from the whole dose curve; as a rule, active = well fitted inhibition curve with a large enough effect; inconclusive = small, poorly fitted or top-dose-only effect; inactive = no such curve, though single readings can be large or run the other way.

Experiments:
[1] = target: Retinaldehyde dehydrogenase 3 (Homo sapiens) (UniProt P47895); assay: qHTS for Inhibitors of the Aldehyde Dehydrogenase Family (ALDH1A3) Confirmatory screens (AID 2061311); note: nearly all actives have a fitted effect of over 60% in size; note: potency is the fitted concentration of half-maximal effect
[2] = target: Retinal dehydrogenase 2 (Homo sapiens) (UniProt O94788); assay: qHTS for Inhibitors of the Aldehyde Dehydrogenase Family (ALDH1A2) Confirmation screens (AID 2061314); note: potency is the fitted concentration of half-maximal effect; nearly all actives have a fitted effect of over 65% in size
[3] = target: Retinaldehyde dehydrogenase 3 (Homo sapiens) (UniProt P47895); assay: qHTS for Inhibitors of the Aldehyde Dehydrogenase Family (ALDH1A3) Primary screen (AID 2061315)
[4] = target: Aldehyde dehydrogenase 1A1 (Homo sapiens) (UniProt P00352); assay: qHTS for Inhibitors of the Aldehyde Dehydrogenase Family (ALDH1A1) Confirmatory screens (AID 2061316); note: nearly all actives have a fitted effect of over 65% in size; note: potency is the fitted concentration of half-maximal effect

Compound | Potency [1] | Potency [2] | Potency [3] | Potency [4]
O=C(Nc1sc2c(c1-c1nc3ccccc3s1)CCNC2)C(F)(F)F | inactive | 28.3 µM (active) | inactive | 
Nc1nc2c(s1)C(c1ccccc1Cl)CC(=O)N2 (stereo not drawn) | 5.65 µM (active) |  | inactive | 
CC(=O)Nc1sc2c(c1-c1ccccc1)CCN(C(=O)OC(C)(C)C)C2 | inactive |  | inactive | 7.98 µM (active)
FC(F)(F)c1ccccc1-c1nc(NCc2ccc(-c3ccccc3)cc2)c2ccccc2n1 | 3.57 µM (active) |  | inactive | inactive
Cc1ccc(S(=O)(=O)Nc2cc(S(=O)(=O)c3ccc(C)cc3)c(O)c3cccnc23)cc1 | 1.13 µM (active) | 2.01 µM (active) |  | 1.42 µM (active)
CN(Cc1ccco1)Cc1ccc(O)c2ncccc12 | 11.3 µM (active) | 2.52 µM (active) | inactive | 
CC(=O)Nc1sc2c(c1-c1cccc3[nH]ncc13)CCNC2 | 12.7 µM (active) | 10.1 µM (active) |  | 11.3 µM (active)
Cc1sc(NC(=O)Cc2ccc3c(c2)OCO3)nc1-c1ccc2c(c1)CCN2C | 11.3 µM (active) | 12.7 µM (active) |  | 3.57 µM (active)
